Measured values: PubChem BioAssay
Active and inactive are the calls of the source.

Tests used:
[1] = E. coli DRC41 culture turbidity changes, primary screen, E. coli filamentation inducer project, strain DRC41, OD650, 48 h (AID 1152);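 also: E. coli MC1000 strain DRC41 lacking acrAB efflux pump and sulA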; conditions: E. coli DRC41 (acrAB sulA), higher = more signal, called active from +8 up or from −8 down
[2] = small-molecule binders of probe aLefty1, primary screen, biochemical, small-molecule microarray, 635/667 nm fluorescence (AID 1153); conditions: higher = more signal;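 also: score merges spot fluorescence with signal-to-noise ratio from the scanned slide images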
[3] = PSAC antagonists in infected red cells, primary screen, cell-based, P. falciparum Indochina, OD700, 1 h (AID 1154); conditions: P. falciparum Indochina infected RBC osmotic lysis, higher = more signal, called active from +8 up or from −8 down
[4] = PSAC antagonists in infected red cells, primary screen, cell-based, P. falciparum Indochina, OD700, 2 h (AID 1155);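 also: lysis reports solute entry through the parasite surface anion channel PSAC; channel blockers reduce lysis of infected cells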; conditions: P. falciparum Indochina infected erythrocytes, osmotic lysis OD700; higher = more signal, called active from +8 up or from −8 down
[5] = osmotic lysis modulators in infected erythrocytes, primary screen, PSAC antagonist project, cell-based, P. falciparum Indochina, OD700, 3 h (AID 1156); conditions: higher = more signal, called active from +8 up or from −8 down
[6] = PSAC antagonists in infected red cells, primary screen, cell-based, P. falciparum Indochina, OD700, 18 h (AID 1157); conditions: P. falciparum Indochina infected erythrocytes, osmotic lysis OD700, 18 h; higher = more signal, called active from +8 up or from −8 down
[7] = modulators of S6 phosphorylation in cells, primary screen, cell-based, A549, cytoblot, luminescence, serum-stimulated (AID 1158); conditions: A549 phospho-S6 cytoblot, 5 h, higher = more signal;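 also: serum-stimulated A549 lung adenocarcinoma cells; signal is phosphorylated S6 detected by cytoblot immunostaining with HRP secondary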
[8] = biological target: NADPH oxidase 2 (Homo sapiens) (UniProt P04839); test: NOX2-dependent H2O2 signal modulators, primary screen, NOX inhibitor project, cell-based, HEK293-NOX2, PMA-stimulated, Amplex Red fluorescence (AID 1159); conditions: 45 min, higher = more signal, called active from +8 up or from −8 down; also: test concentration not given here
NADPH oxidase 2 (Homo sapiens), sequence (P04839 whole entry, looked up): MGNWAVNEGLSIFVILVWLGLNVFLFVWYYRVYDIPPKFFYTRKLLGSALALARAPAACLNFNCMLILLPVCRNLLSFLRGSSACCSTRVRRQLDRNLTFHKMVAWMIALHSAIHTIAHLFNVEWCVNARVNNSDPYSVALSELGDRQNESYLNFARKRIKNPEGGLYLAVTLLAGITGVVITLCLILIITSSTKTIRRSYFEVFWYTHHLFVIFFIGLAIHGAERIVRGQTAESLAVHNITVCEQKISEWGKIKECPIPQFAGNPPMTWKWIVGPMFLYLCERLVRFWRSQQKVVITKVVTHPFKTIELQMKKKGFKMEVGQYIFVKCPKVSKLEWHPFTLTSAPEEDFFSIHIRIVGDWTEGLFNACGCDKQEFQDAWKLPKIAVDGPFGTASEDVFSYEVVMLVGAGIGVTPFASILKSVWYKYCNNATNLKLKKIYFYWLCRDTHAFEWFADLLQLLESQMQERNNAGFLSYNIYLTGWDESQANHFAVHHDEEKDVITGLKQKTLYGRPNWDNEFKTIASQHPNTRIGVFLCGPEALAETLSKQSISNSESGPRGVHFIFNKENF

[9] = biological target: NADPH oxidase 4 (Homo sapiens) (UniProt Q9NPH5); test: NOX4-dependent H2O2 signal modulators, primary screen, NOX inhibitor project, cell-based, HEK293-NOX4, tetracycline-induced, Amplex Red fluorescence (AID 1160); conditions: 45 min, higher = more signal, called active from +8 up or from −8 down
NADPH oxidase 4 (Homo sapiens), sequence (Q9NPH5 whole entry, looked up): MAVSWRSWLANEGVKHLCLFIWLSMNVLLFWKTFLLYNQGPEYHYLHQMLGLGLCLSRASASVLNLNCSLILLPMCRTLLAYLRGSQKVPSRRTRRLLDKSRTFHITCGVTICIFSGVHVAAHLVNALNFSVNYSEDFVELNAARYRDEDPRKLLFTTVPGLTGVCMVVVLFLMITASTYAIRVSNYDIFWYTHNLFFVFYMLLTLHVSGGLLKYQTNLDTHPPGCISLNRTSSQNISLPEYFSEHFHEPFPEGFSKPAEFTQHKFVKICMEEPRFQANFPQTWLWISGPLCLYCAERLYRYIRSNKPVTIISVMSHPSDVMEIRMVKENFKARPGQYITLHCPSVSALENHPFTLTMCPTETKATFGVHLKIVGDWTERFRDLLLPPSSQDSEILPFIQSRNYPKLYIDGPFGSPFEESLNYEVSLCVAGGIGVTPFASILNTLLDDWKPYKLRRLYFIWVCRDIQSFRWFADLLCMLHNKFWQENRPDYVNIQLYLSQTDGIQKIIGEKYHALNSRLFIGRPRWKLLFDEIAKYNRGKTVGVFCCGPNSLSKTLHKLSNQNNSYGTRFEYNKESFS

[10] = biological target: NADPH oxidase 5 (Homo sapiens) (UniProt Q96PH1); test: NOX5-dependent H2O2 signal modulators, primary screen, NOX inhibitor project, cell-based, HEK293-NOX5, Amplex Red fluorescence (AID 1161); conditions: HEK293-NOX5, ionomycin, 45 min, higher = more signal
NADPH oxidase 5 (Homo sapiens), sequence (Q96PH1 whole entry, looked up): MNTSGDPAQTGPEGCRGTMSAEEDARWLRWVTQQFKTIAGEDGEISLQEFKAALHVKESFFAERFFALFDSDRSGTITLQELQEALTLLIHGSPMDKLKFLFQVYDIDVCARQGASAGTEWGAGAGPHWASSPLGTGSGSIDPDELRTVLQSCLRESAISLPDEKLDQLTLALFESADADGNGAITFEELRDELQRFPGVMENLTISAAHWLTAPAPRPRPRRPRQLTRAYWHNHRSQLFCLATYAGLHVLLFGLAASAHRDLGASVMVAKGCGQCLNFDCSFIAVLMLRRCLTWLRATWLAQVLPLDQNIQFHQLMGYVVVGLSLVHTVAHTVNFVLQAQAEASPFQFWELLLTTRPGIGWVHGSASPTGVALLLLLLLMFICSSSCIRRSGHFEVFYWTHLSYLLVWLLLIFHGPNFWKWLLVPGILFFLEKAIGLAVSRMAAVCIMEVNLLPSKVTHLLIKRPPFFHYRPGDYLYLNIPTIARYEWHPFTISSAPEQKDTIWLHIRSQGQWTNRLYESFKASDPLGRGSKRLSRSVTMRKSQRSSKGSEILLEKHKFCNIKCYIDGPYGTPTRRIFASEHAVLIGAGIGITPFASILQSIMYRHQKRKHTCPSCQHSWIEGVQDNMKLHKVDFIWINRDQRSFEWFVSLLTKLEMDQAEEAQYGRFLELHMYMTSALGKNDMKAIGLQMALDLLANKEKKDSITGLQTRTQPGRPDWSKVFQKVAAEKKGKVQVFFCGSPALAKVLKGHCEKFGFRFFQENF

[11] = A549 cell viability effects, profiling panel, calcein-AM fluorescence, 48 h, basal (AID 1162); conditions: higher = more signal; also: test concentration not given here
[12] = adipocyte viability effects, profiling panel, cell-based, 3T3-L1 adipocytes, calcein-AM fluorescence, 48 h, basal (AID 1163); conditions: 3T3-L1 adipocytes viability, higher = more signal; also: test concentration not given here
[13] = HepG2 cell viability effects, profiling panel, calcein-AM fluorescence, 48 h, basal (AID 1164); conditions: higher = more signal; also: test concentration not given here
[14] = MM1S cell viability effects, profiling panel, calcein-AM fluorescence, 48 h, basal (AID 1165); conditions: higher = more signal;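 also: viability of MM1S multiple myeloma cells under basal unstimulated conditions; test concentration not given here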
[15] = basal RPMI8226 viability, no added stimulus, profiling panel, cell-based, calcein-AM fluorescence, 48 h, PK04 Diversity Set (AID 1166); conditions: RPMI8226 myeloma viability, higher = more signal;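 also: cells grown under basal conditions without added stimulus; test concentration not given here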
[16] = basal HepG2 mitochondrial membrane potential changes, profiling panel, cell-based, JC-1 fluorescence, 24 h, 100 nL compound (AID 1167); conditions: higher = more signal; also: test concentration not given here
[17] = basal 3T3-L1 adipocyte mitochondrial potential changes, profiling panel, cell-based, JC-1 fluorescence, 3T3-L1 adipocytes, 24 h, 100 nL compound (AID 1168); conditions: JC-1 mitochondrial fluorescence, higher = more signal, called active from +8 up or from −8 down; also: test concentration not given here
[18] = basal RPMI8226 mitochondrial membrane potential changes, profiling panel, cell-based, JC-1 fluorescence, 24 h, 100 nL compound (AID 1169); conditions: RPMI8226 myeloma, JC-1 mitochondrial potential fluorescence, higher = more signal; also: test concentration not given here
[19] = basal MM1S mitochondrial membrane potential changes, profiling panel, cell-based, JC-1 fluorescence, 24 h, 100 nL compound (AID 1170); conditions: higher = more signal; also: test concentration not given here
[20] = A549 lung cancer cell viability effects, profiling panel, resazurin fluorescence, 24 h, PK04 Diversity Set (AID 1171); conditions: higher = more signal, called active from +8 up or from −8 down; also: test concentration not given here

Row | Structure (SMILES) | z-score [1] | composite z-score [2] | z-score [3] | z-score [4] | z-score [5] | z-score [6] | z-score [7] | z-score [8] | z-score [9] | z-score [10] | z-score [11] | z-score [12] | z-score [13] | z-score [14] | z-score [15] | z-score [16] | z-score [17] | z-score [18] | z-score [19] | z-score [20]
1 | CC(C)C[C@@H]1NC(=O)[C@@H]2C[C@H](C(=O)NCCCCCNC(=O)CS)[C@H](c3ccc(O)cc3)N2C1=O | 2.03 (inactive) | 0.165 | 0.625 (inactive) | -0.37 (inactive) | 0.768 (inactive) | -0.73 (inactive) | 2.48 | -1.18 (inactive) | -1.35 (inactive) | -3.05 | 0.161 | 2.21 | -0.787 | -0.263 | -0.782 | -0.63 | -0.195 (inactive) | 0.393 | -1.1 | 0.16 (inactive)
2 | COc1cccc(C)c1NC(=O)O[C@H]1[C@H](OC(=O)Nc2ccc3c(c2)OCO3)[C@H](OC(=O)Nc2ccc3c(c2)OCO3)[C@@H](OC)O[C@@H]1CO | -0.66 (inactive) | 0.855 | 10.7 (active) | 1.4 (inactive) | 1.14 (inactive) | 0.691 (inactive) | -0.0632 | -1.52 (inactive) | -0.848 (inactive) | -1.37 | -0.934 | 0.372 | -0.997 | -1.62 | -1.82 | -0.514 | 0.308 (inactive) | -0.136 | -0.724 | -0.654 (inactive)
3 | COc1ccc([Si](C)(C)[C@H]2[C@H](CC(=O)N(CCO)Cc3ccccc3)O[C@@]3(C(=O)N(c4ccccc4)c4ccccc43)[C@@H]2C)cc1 | -0.79 (inactive) | -0.0603 | 26.5 (active) | 12.9 (active) | 0.495 (inactive) | 2.04 (inactive) | 0.297 | -0.0743 (inactive) | 0.689 (inactive) | -1.65 | -3.41 | -1.38 | -4.61 | -2.69 | -4.38 | -2.35 | 0.938 (inactive) | -1.11 | -2.27 | -3.43 (inactive)
4 | CC(C)C(=C=CC[C@H](O)c1cccc(OCCO)c1)C[C@H](O)c1ccccn1 | 1.21 (inactive) | 0.21 | 7.72 (inactive) | 0.631 (inactive) | 1.96 (inactive) | 0.626 (inactive) | 0.468 | -1.57 (inactive) | 0.362 (inactive) | -1.13 | 1.65 | -0.0875 | 0.731 | 0.301 | 0.942 | 0.807 | 0.259 (inactive) | 0.509 | -0.803 | 1.26 (inactive)
5 | C=CCNC(=O)[C@@H]1[C@H]2C(=O)O[C@H](c3ccccc3)[C@H](c3ccccc3)N2[C@H](c2ccc(O)cc2)[C@@]12C(=O)N(C(=O)OCCOC)c1ccc(C#CCC(C(=O)OC)C(=O)OC)cc12 | 1.17 (inactive) | 0.0026 | 2.41 (inactive) | 0.225 (inactive) | -0.451 (inactive) | 0.393 (inactive) | 0.0945 | 0.932 (inactive) | 0.584 (inactive) | 0.831 | 0.468 | 0.0473 | 0.419 | -1.83 | -2.88 | 0.206 | 0.605 (inactive) | -0.161 | -0.012 | -0.419 (inactive)
6 | Cc1c(NC(=O)/C(C#N)=C/C=C/c2ccc([N+](=O)[O-])cc2)c(=O)n(-c2ccccc2)n1C | 0.0351 (inactive) | 0.277 | 2.74 (inactive) | 0.636 (inactive) | 0.206 (inactive) | 0.598 (inactive) | -0.279 | -0.696 (inactive) | 0.0994 (inactive) | 0.714 | 0.251 | -0.141 | -0.182 | -1.02 | -0.787 | -1.19 | 0.0244 (inactive) | -0.278 | 0.096 | 0.0981 (inactive)
7 | COc1ccc(NN2C(C(O)c3ccc(F)cc3)C=CC3C(=O)N(C4CCCCC4)C(=O)C32)cc1 (stereo not given) | -1.24 (inactive) | 0.0561 | 5.76 (inactive) | 1.42 (inactive) | 0.37 (inactive) | 0.856 (inactive) | -0.54 | -1.73 (inactive) | -3.25 (inactive) | -1.23 | -0.705 | -0.17 | -0.0716 | -1.05 | -1.08 | -0.496 | -1.23 (inactive) | -0.169 | -0.191 | 0.227 (inactive)
